Compound activity as filed in PubChem.
PriA SSB inh: inhibitors of Klebsiella pneumoniae PriA binding to SSB C-terminal tail; AlphaScreen SSBct-PriA binding, biotinylated peptide; inhibition, % at 33 µM; actives 0.6% (n = 430,000); AID 1272365; in the data active = inhibition mostly above about 37%, no sharp cut-off; inactive = mostly below about 20%;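 note: plate controls were negative control peptide for no effect and reference peptide for full effect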
Vc quorum ag: quorum light induction in luxS cqsA deficient V. cholerae. activation, % at 18.7 µM. V. cholerae BH1578 lux reporter, luminescence, 6 h. AID 588436. actives 0.16% (n = 350,000); in the data active = activation mostly above about 9.7%, no sharp cut-off
CCHF vOTU inh-1: blocks the CCHF virus ovarian tumor domain protease | CCHFV vOTU protease, Pep-AMC fluorescence | inhibition, % at 11.5 µM | actives 0.55% (n = 370,000) | AID 651958; note: 0% = vehicle wells with enzyme and 100% = no enzyme wells
PrPC surface inh: inhibitors of human cell surface prion protein PrPC | actives 0.43% (n = 370,000) | inhibition, % at 13.8 µM | AID 720596 | TR-FRET read-out | P04156; in the data active = inhibition above about 24%; note: 0% = median of the test wells and 100% = reference compound wells
TcdB inh: blocks C. difficile toxin B glycohydrolase activity | P18177 | TcdB glycohydrolase enzymatic assay, plate reader | inhibition, % at 9.99 µM | actives 0.24% (n = 350,000); in the data active = inhibition above about 10%
VHR inh abs: DUSP3 (human) phosphatase inhibition; AID 1654; recombinant VHR phosphatase, pNPP absorbance; P51452; actives 0.52% (n = 290,000); inhibition, % at 13.3 µM; in the data active = inhibition above about 50%
Target sequence (P51452 whole entry, looked up): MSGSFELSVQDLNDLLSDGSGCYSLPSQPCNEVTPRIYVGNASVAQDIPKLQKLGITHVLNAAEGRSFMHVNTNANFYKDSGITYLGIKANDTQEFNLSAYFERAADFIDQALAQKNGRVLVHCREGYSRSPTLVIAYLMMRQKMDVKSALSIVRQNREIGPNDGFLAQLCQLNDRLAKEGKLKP
CCHF vOTU inh-2: CCHFV vOTU protease inhibition, confirmation; inhibition, % at 11.5 µM; shares compounds with CCHF vOTU inh-1; actives 17% (n = 1,900); Recombinant CCHFV vOTU, Pep-AMC fluorescence
* marks the source's active call; other numbers are inactive results; i = inactive; . = no result shown. Only some compounds are listed: those with a hit (about 1.5% of all), similar ones and a draw of the others. Cut-off read from the data, not from the text of the source, unless noted: active = inhibition above about 30%; inactive = the rest.

SMILES	PriA SSB inh	Vc quorum ag	CCHF vOTU inh-1	PrPC surface inh	TcdB inh	VHR inh abs	CCHF vOTU inh-2
O=C(CCNS(=O)(=O)c1ccc(OC(F)(F)F)cc1)NCCc1c[nH]c2ccccc12	-7.0	-1.3	29.6*	-4.9	1.7	.	-24.2
COc1ccc(N2CC(C(=O)Nc3nnc(C4CCCCC4)s3)CC2=O)cc1 (centres undefined)	-3.0	i	30.4*	-2.2	-1.9	-11.2	4.9
O=C(NCC1CCN(Cc2ccccc2)CC1)C(=O)Nc1ccccc1	-9.0	.	.	.	.	.	.
CC(C)C[C@@H](CN1CCC[C@@H]1CN1C(=S)NC[C@@H]1Cc1ccc(O)cc1)N1C[C@H](Cc2ccc(O)cc2)N(CCc2ccccc2)C1=S	.	.	29.7*	-12.3	-0.6	.	-22.4
O=C(NCc1ccccc1-c1ccsc1)c1c[nH]c2ccccc12	-7.0	.	.	.	.	.	.
O=C(CCCN1C(=O)/C(=C/c2ccccc2)SC1=S)Nc1ccc(C(=O)O)c(O)c1	7.0	-0.5	30.3*	-11.3	1.2	19.0	4.9
COc1cccc(NC2=C(NCCO)C(=O)c3ccccc3C2=O)c1	62.1	i	34.6*	-18.5	-3.3	-18.5	-2.3
Cc1ccc2[nH]c3c(c2c1)CCc1cn[nH]c1-3	23.8	-0.5	38.2*	-4.2	.	1.2	-22.8
O=C(N/N=C\c1ccc([N+](=O)[O-])o1)c1cncc(Br)c1	.	-0.7	49.6*	-12.2	1.0	10.0	8.5
Nc1ccc(S(=O)(=O)NNC(=O)C(=O)NNc2ccccc2)cc1	-10.6	3.1	7.2	19.7	-24.8	-3.8	.
O=C(NCCCn1ccnc1)c1noc2c1CCc1ccccc1-2	0.8	-0.5	38.7*	6.9	.	12.0	21.5
COc1ccccc1N1CCN(C(=O)CS(=O)(=O)c2ccc(Cl)s2)CC1	-2.0	.	.	.	.	.	.
COc1ccccc1NC(=O)c1ccc(NS(=O)(=O)c2ccc(F)c(F)c2F)cc1	0.0	-0.2	29.9*	8.0	.	5.7	-13.5
Cc1cccc2cc(C#N)c(SCC(=O)NNC(=O)Cc3ccccc3)nc12	-4.1	-0.2	-7.6	2.0	.	22.8	.
Nc1c(N(Cc2ccco2)C(=O)COc2ccccc2Cl)c(=O)[nH]c(=O)n1Cc1ccccc1	-1.3	i	30.7*	-0.1	1.5	.	-14.9
CCOC(=O)C1=C(CNCCc2ccc(Cl)cc2)NC(=O)NC1c1cccc([N+](=O)[O-])c1 (centres undefined)	10.9	-1.0	15.5	11.1	1.1	6.4	.
CCc1c(C)nc2n(c1=O)CC(C(=O)N1CCN(S(=O)(=O)C3CC3)CC1)CS2 (centres undefined)	8.0	.	.	.	.	.	.
CCOC(=O)C(C)Sc1nnc(-c2cn(C)nc2OC)n1C (centres undefined)	-7.0	.	.	.	.	.	.
CCCN1CCCc2cc(CCNC(=O)CC)ccc21	51.7	.	.	.	.	.	.
CN1CCN(c2ccc(NC(=O)c3ccc([N+](=O)[O-])o3)cc2Cl)CC1	-1.1	i	11.3	12.2	1.8	20.3	.
CNC(C(=O)c1ccccc1)C(OC)c1ccccc1 (centres undefined)	4.1	1.4	9.0	-2.6	.	13.6	.
Cc1ccc(S(=O)(=O)/N=C2\C=C(NS(=O)(=O)c3ccccc3)C(=O)c3ccccc32)cc1	.	-3.2	51.3*	-1.9	1.9	.	29.1
CCN1C(=O)[C@@H]2[C@H](C1=O)[C@@H]1C(=O)Nc3ccccc3C(=O)N1[C@@H]2c1ccc(OC)cc1	1.1	i	33.7*	-0.3	1.3	.	-31.1
Cc1ccc(S(=O)(=O)Nc2nc3c(s2)C(=O)CC(C)(C)C3)cc1	-15.6	-0.5	30.4*	-1.1	1.7	16.6	-10.9
Cc1cccc(-n2cnc(C(=O)NNC(=O)Nc3ccc(Cl)cc3)c2)n1	49.2	.	.	.	.	.	.
SMILES	PriA SSB inh	Vc quorum ag	CCHF vOTU inh-1	PrPC surface inh	TcdB inh	VHR inh abs	CCHF vOTU inh-2
CN(C)c1ccc(-c2ccncc2)cc1	.	.	.	.	.	7.9	.
CCc1ccc(S(=O)(=O)/N=C2\C=C(Nc3ccc(O)cc3)C(=O)c3ccccc32)cc1	.	-0.5	.	.	.	15.3	.
O=C(Cc1ccc2c(c1)OCO2)NN=Cc1ccc([N+](=O)[O-])o1	-1.9	i	32.2*	-38.2	-7.1	.	-0.3
CCCCCC(=O)NN=Cc1ccc([N+](=O)[O-])o1	-10.2	.	.	.	.	.	.
Cc1nc(NCCNC(=O)C2CCC(=O)N2)cc(-n2cccc2)n1 (centres undefined)	11.0	.	.	.	.	.	.
CC12CCC(C(=NO)C1=O)C2(C)C (centres undefined)	-9.0	-4.3	35.6*	1.6	1.1	.	-17.1
COc1cc(C=C2C(=O)C=CC2=O)ccc1O	.	.	41.4*	0.5	-5.6	.	-11.5
Cc1cccc(NC2=C(NCCO)C(=O)c3ccccc3C2=O)c1	73.9	-0.2	53.8*	-21.7	-5.8	-1.8	15.7
CCOC(=O)[C@]12CCCC=C1N(Cc1ccc(Cl)cc1Cl)C(=O)[C@H](CC(=O)NCCc1ccccc1OC)C2	.	.	30.2*	-1.4	0.9	.	-1.9
CCN(CC)CC(=O)Nc1cccc(C(F)(F)F)c1	-3.0	.	.	.	.	.	.
COC(=O)[C@]12C[C@H](CC(=O)NCCC(C)C)C(=O)N(Cc3ccc(Cl)cc3Cl)C1=C[C@H](C(C)(C)C)O[C@@H]2C	.	.	31.3*	-4.7	.	.	6.3
O=C(NCCn1ccnc1-c1ncccn1)NC1CCCCC1	-4.0	.	.	.	.	.	.
Cc1cc(C)c(S(=O)(=O)/N=C2\C=C(Nc3ccc(C(=O)O)cc3)C(=O)c3ccccc32)c(C)c1	.	-0.2	124.7*	-38.3	-0.2	35.8	111.1*
CCOC(=O)[C@]12CCC=C1N(Cc1ccco1)C(=O)[C@H](CC(=O)NCc1cccs1)C2	.	.	32.6*	2.5	0.5	.	-24.2
CCCCCCCCCCCCN1[C@@H](CC(=O)O)c2cc(F)ccc2S1(=O)=O	8.2	-1.7	31.8*	-2.2	-1.5	.	42.2*
COc1ccc(C(CNC(=O)C(=O)NC2CCCC2)N2CCN(C)CC2)cc1 (centres undefined)	-14.8	-5.3	-1.9	-0.8	0.5	.	.
CCCCNC(=O)c1cccc(S(=O)(=O)N2CC3(C)CC2CC(C)(C)C3)c1 (centres undefined)	-5.3	-0.6	30.8*	8.5	0.8	.	14.0
CSc1cccc(C(=O)Nc2ccc(-c3nc4ccccc4o3)cc2)c1	13.0	.	.	.	.	.	.
CCCC[C@@H]1C=C(C(=O)O)[C@H](c2ccc(Cl)c(Cl)c2)N1S(=O)(=O)c1ccc(C)cc1	-7.5	-1.9	31.6*	8.6	-0.2	.	21.2
O=C(COc1ccc(NC(=O)c2ccccc2)cc1)c1ccccc1	-10.5	i	31.2*	5.7	0.8	-2.5	-13.0
O=C(Cn1cccc(-c2nc(-c3ccc(Cl)cc3)no2)c1=O)Nc1ccc2c(c1)OCO2	-18.0	.	.	.	.	.	.
O=C(CSc1ccc(NC(=O)c2cccs2)nn1)Nc1nc2ccccc2s1	-6.0	.	.	.	.	.	.
